Measured values: the supplement of paper PMC8975748
Structures can show the parent of a compound that is named as a salt. ± gives the standard deviation of the averaged measurements.

Assays:
[1] = test system: Saccharomyces cerevisiae BY4741 SeMeCo community; experiment: mean cell size (pixel area) (pixels); higher = larger cells; details: 10 µM; 24 h; SM minimal medium
Outline: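 Mean cell pixel area per well was measured in a four-plasmid fluorescent community of Saccharomyces cerevisiae BY4741, where every plasmid complements one auxotrophy and carries a fluorescent marker. Cells from an overnight preculture at OD600 = 1.0 were diluted to OD600 = 0.3 and dispensed at 70 µl into 384-well plates acoustically predosed with drug to a final 10 µM in SM medium. Incubation lasted 24 h, followed by paraformaldehyde fixation, automated confocal imaging and analysis in Harmony. Reported figures are averaged over 3 replicates. Same SeMeCo high-content imaging drug screen: Selleck FDA-approved drugs at 10 µM, 24 h in SM medium, 384-well plates, 3 replicates.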

[2] = test system: Saccharomyces cerevisiae BY4741 SeMeCo community; experiment: z-score of prototroph abundance vs DMSO median; higher = larger share of this subpopulation than in DMSO controls; details: 10 µM; 24 h; SM minimal medium; subpopulation (auxotrophy): Prototroph
Outline: (§1)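 Cells of a Saccharomyces cerevisiae BY4741 community, carrying four plasmids that each restored one auxotrophy and encoded a distinct fluorescent protein, were pre-grown overnight to OD600 1.0 and diluted to 0.3. A 70 µl volume was added to 384-well plates acoustically predosed with library drugs (10 µM final) and grown 24 h in minimal SM medium. After paraformaldehyde fixation, automated confocal microscopy was used, with single-auxotroph fluorescent strains for thresholds and autofluorescence correction. The abundance of each subpopulation was scored as a z-score against the vehicle-well median.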

[3] = test system: Saccharomyces cerevisiae BY4741 SeMeCo community; experiment: z-score of subpopulation abundance vs DMSO median, subpopulation auxotrophic for M; higher = larger share of this subpopulation than in DMSO controls; details: 10 µM; 24 h; SM minimal medium; subpopulation (auxotrophy): M
Outline: as §1

[4] = test system: Saccharomyces cerevisiae BY4741 SeMeCo community; experiment: z-score of subpopulation abundance vs DMSO median, subpopulation auxotrophic for L; higher = larger share of this subpopulation than in DMSO controls; details: 10 µM; 24 h; SM minimal medium; subpopulation (auxotrophy): L
Outline: as §1

[5] = test system: Saccharomyces cerevisiae BY4741 SeMeCo community; experiment: z-score of subpopulation abundance vs DMSO median, subpopulation auxotrophic for U; higher = larger share of this subpopulation than in DMSO controls; details: 10 µM; 24 h; SM minimal medium; subpopulation (auxotrophy): U
Outline: as §1

[6] = test system: Saccharomyces cerevisiae BY4741 SeMeCo community; experiment: z-score of subpopulation abundance vs DMSO median, subpopulation auxotrophic for H; higher = larger share of this subpopulation than in DMSO controls; details: 10 µM; 24 h; SM minimal medium; subpopulation (auxotrophy): H
Outline: as §1

[7] = test system: Saccharomyces cerevisiae BY4741 SeMeCo community; experiment: z-score of subpopulation abundance vs DMSO median, subpopulation auxotrophic for LM; higher = larger share of this subpopulation than in DMSO controls; details: 10 µM; 24 h; SM minimal medium; subpopulation (auxotrophy): LM
Outline: as §1

[8] = test system: Saccharomyces cerevisiae BY4741 SeMeCo community; experiment: z-score of subpopulation abundance vs DMSO median, subpopulation auxotrophic for HM; higher = larger share of this subpopulation than in DMSO controls; details: 10 µM; 24 h; SM minimal medium; subpopulation (auxotrophy): HM
Outline: as §1

[9] = test system: Saccharomyces cerevisiae BY4741 SeMeCo community; experiment: z-score of subpopulation abundance vs DMSO median, subpopulation auxotrophic for HU; higher = larger share of this subpopulation than in DMSO controls; details: 10 µM; 24 h; SM minimal medium; subpopulation (auxotrophy): HU
Outline: as §1

[10] = test system: Saccharomyces cerevisiae BY4741 SeMeCo community; experiment: z-score of subpopulation abundance vs DMSO median, subpopulation auxotrophic for HL; higher = larger share of this subpopulation than in DMSO controls; details: 10 µM; 24 h; SM minimal medium; subpopulation (auxotrophy): HL
Outline: as §1

[11] = test system: Saccharomyces cerevisiae BY4741 SeMeCo community; experiment: z-score of subpopulation abundance vs DMSO median, subpopulation auxotrophic for HLU; higher = larger share of this subpopulation than in DMSO controls; details: 10 µM; 24 h; SM minimal medium; subpopulation (auxotrophy): HLU
Outline: as §1

[12] = test system: Saccharomyces cerevisiae BY4741 SeMeCo community; experiment: z-score of subpopulation abundance vs DMSO median, subpopulation auxotrophic for HLM; higher = larger share of this subpopulation than in DMSO controls; details: 10 µM; 24 h; SM minimal medium; subpopulation (auxotrophy): HLM
Outline: as §1

[13] = test system: Saccharomyces cerevisiae BY4741 SeMeCo community; experiment: z-score of subpopulation abundance vs DMSO median, subpopulation auxotrophic for LUM; higher = larger share of this subpopulation than in DMSO controls; details: 10 µM; 24 h; SM minimal medium; subpopulation (auxotrophy): LUM
Outline: as §1

[14] = test system: Saccharomyces cerevisiae BY4741 SeMeCo community; experiment: z-score of subpopulation abundance vs DMSO median, subpopulation auxotrophic for HUM; higher = larger share of this subpopulation than in DMSO controls; details: 10 µM; 24 h; SM minimal medium; subpopulation (auxotrophy): HUM
Outline: as §1

[15] = test system: Saccharomyces cerevisiae BY4741 SeMeCo community; experiment: z-score of subpopulation abundance vs DMSO median, subpopulation auxotrophic for HLUM; higher = larger share of this subpopulation than in DMSO controls; details: 10 µM; 24 h; SM minimal medium; subpopulation (auxotrophy): HLUM
Outline: as §1

[16] = test system: Saccharomyces cerevisiae BY4741 SeMeCo community; experiment: z-score of subpopulation abundance vs DMSO median, subpopulation auxotrophic for UM; higher = larger share of this subpopulation than in DMSO controls; details: 10 µM; 24 h; SM minimal medium; subpopulation (auxotrophy): UM
Outline: as §1

[17] = test system: Saccharomyces cerevisiae BY4741 SeMeCo community; experiment: z-score of subpopulation abundance vs DMSO median, subpopulation auxotrophic for LU; higher = larger share of this subpopulation than in DMSO controls; details: 10 µM; 24 h; SM minimal medium; subpopulation (auxotrophy): LU
Outline: as §1

SMILES	mean cell size [1]	z-score of prototroph abundance [2]	z-score of subpopulation abundance [3]	z-score of subpopulation abundance [4]	z-score of subpopulation abundance [5]	z-score of subpopulation abundance [6]	z-score of subpopulation abundance [7]	z-score of subpopulation abundance [8]	z-score of subpopulation abundance [9]	z-score of subpopulation abundance [10]	z-score of subpopulation abundance [11]	z-score of subpopulation abundance [12]	z-score of subpopulation abundance [13]	z-score of subpopulation abundance [14]	z-score of subpopulation abundance [15]	z-score of subpopulation abundance [16]	z-score of subpopulation abundance [17]
CCCCCCCCCCCCCCCCOP(=O)([O-])OCC[N+](C)(C)C [Miltefosine]	7.76 ± 0.26	-22.6	-7.93	-5.76	-5.15	-10.2	-4.09	0.26	1.54	3.75	0.88	15.6	20.4	–	–	–	–
OC(c1cc(C(F)(F)F)nc2c(C(F)(F)F)cccc12)C1CCCCN1 (stereo not given) [Mefloquine HCl]	12.3 ± 0.37	-0.39	-0.32	0.1	0.95	–	0.3	0.44	-0.36	0.36	0.29	–	0.86	0.3	0.33	–	–
CC[N+](CC)(CC)CC [Tetraethylammonium bromide]	12.27 ± 0.094	-0.64	0.89	-0.06	1.19	–	0.41	0.22	-0.09	-0.73	0.38	–	0.28	–	1.04	0.12	–
Nc1nc(=O)[nH]cc1F [Flucytosine]	13.9 ± 0.19	-10.3	-3.75	–	0.5	17.8	-4.29	–	8.85	13.2	1.33	35.5	4.96	10.3	38.3	1.6	–
O=C1CN2Cc3c(ccc(Cl)c3Cl)N=C2N1 [Anagrelide HCl]	12.3 ± 0.29	0.08	–	-0.32	-0.23	–	-0.53	-0.37	0.3	0.5	0.58	–	-0.58	0.14	0.12	0.39	-0.64
Oc1c(Cl)cc(Cl)cc1Sc1cc(Cl)cc(Cl)c1O [Bithionol]	12.4 ± 0.28	–	–	-1.47	1.53	6	-1.62	-0.03	5.87	3.98	2.39	–	2.62	3.51	2.92	–	1.88
O=C(CCCN1CCN(c2ccccn2)CC1)c1ccc(F)cc1 [Azaperone]	12.29 ± 0.072	-0.1	–	–	0.07	-0.28	0.61	–	0.16	-0.42	-0.03	-0.5	0.38	1.31	0.31	0.85	0.24
Cc1cc2c(s1)Nc1ccccc1N=C2N1CCN(C)CC1 [Olanzapine]	–	0.17	–	-0.11	-0.29	-0.12	0.65	0.2	–	-0.15	0.07	-0.05	-0.6	-0.5	0.21	0.07	-0.6
COc1ccc([C@@H]2Sc3ccccc3N(CCN(C)C)C(=O)[C@@H]2OC(C)=O)cc1 [Diltiazem HCl]	12.5 ± 0.27	0.76	–	0.4	-0.19	-0.4	0.01	–	-0.1	-0.78	0.03	–	-0.24	-0.36	–	-0.21	-0.4
CN1[C@@H]2CC[C@H]1C[C@@H](OC(=O)c1c[nH]c3ccccc13)C2 [Tropisetron]	–	-1.48	–	1.61	-0.36	0.66	1.96	2.08	0.59	1.63	1.41	1.12	1.16	0.95	0.38	0.48	0.87
CCCN1CCCC[C@H]1C(=O)Nc1c(C)cccc1C [Ropivacaine]	–	0.72	–	-0.8	-0.73	-0.64	0.11	-0.51	-0.86	-0.66	-0.32	-0.22	-0.83	–	-0.55	-0.14	-1.21
CC[C@@]1(O)C(=O)OCc2c1cc1n(c2=O)Cc2cc3cc(O)ccc3nc2-1 [Hydroxy Camptothecine]	12.5 ± 0.14	–	–	–	-5.21	–	3.19	3.39	-4.32	2.22	-1.2	1.86	–	-1.9	0.8	-4.43	-3.85
CC(C)N1CCN(c2ccc(OCC3COC(Cn4cncn4)(c4ccc(Cl)cc4Cl)O3)cc2)CC1 (stereo not given) [Terconazole]	12.1 ± 0.043	1.34	–	–	-0.27	-0.38	-0.49	-1.2	-0.58	–	-0.59	-0.59	-0.86	-0.65	-0.55	-0.8	-0.65
O=C(O)c1cn(-c2ccc(F)cc2)c2cc(N3CCNCC3)c(F)cc2c1=O [Sarafloxacin HCl]	12.2 ± 0.18	0.01	–	-0.74	0.41	-0.42	0.08	-0.52	0.4	-0.42	-0.35	–	0.54	0.61	-0.29	0.84	-0.05
CCC(=O)Oc1ccc2c(c1)CCC1C2CCC2(C)C(OC(=O)CC)CCC12 (stereo not drawn) [Estradiol dipropionate(17-Beta-Estradiol-3,17-Dipropionate)]	–	0.27	–	-1.37	0.61	–	–	-0.18	0.2	-0.96	-0.61	-0.83	-0.6	-0.16	–	0.34	-0.67
O=C1NC(=O)C(c2ccccc2)(c2ccccc2)N1 [Phenytoin]	12.39 ± 0.12	-0.03	–	-0.25	0.51	-0.22	0.5	-0.81	-0.49	-0.93	-0.45	–	–	–	–	0.49	0.23
